This passage reports Potency results from PubChem BioAssay AID2733 (National Center for Advancing Translational Sciences (NCATS), 2010).

Results filed as inconclusive are left out. Where a call stands in place of a potency, no number is given. Active and inactive are the calls of the source. The call rests on the fitted dose curve; in most records, active means well fitted inhibition curve with a large enough effect; inconclusive means small, poorly fitted or top-dose-only effect; inactive means flat fitted curve, though single readings scatter.

This experiment in a line: High Content Assay for Compounds that inhibit the Assembly of the Perinucleolar Compartment: PC3M Cytotoxicity. From the text:
High Content Assay for Compounds that inhibit the Assembly of the Perinucleolar Compartment
NIH Chemical Genomics Center [NCGC]
NIH Molecular Libraries Probe Centers Network [MLPCN]
Assay Submitter (PI): Sui Huang, Northwestern University, Feinberg School of Medicine, Cell and Molecular Biology, Chicago, Illinois.
The perinucleolar compartment (PNC) is a non-membrane-bound nuclear subdomain that is associated with but structurally distinct from the nucleolus. The PNC is a heritable trait, in which the number of PNCs per cell in daughter cells often mimics that of their mother cells. The PNC is heterogeneous in shape, is stable through interphase, disassembles during mitosis, and reassembles in early G1. The PNC is concentrated with newly synthesized RNA polymerase III (pol III) RNAs (MRP RNA, RNAse P H1 RNA, hY RNAs[hY1, 2, 5], Alu RNA, and SRP [7SL] RNA) and RNA binding proteins (nucleolin, PTB, CUG-BP, KSRP, Raver1, Raver2, and Rod).
Extensive in vitro studies have shown that the PNC is unique to tumor cells and preferentially forms in tumor cells derived from solid tissues. […]
5. Luminescencent signal was detected on a Viewlux CCD based imager (PerkinElmer) with a clear filter and a 30 second integration time. […]

For the compound `Cc1c2ccncc2c(C)c2c1[nH]c1ccccc12`, the Potency is 31.6 µM (active).
The result for `Cc1ccc(C(O)(C(=O)NNC(=O)CN2CCN(C)CC2)c2ccc(C)cc2)cc1` reads “inactive”.
